TEAD-YAP inh: TEAD-YAP interaction inhibition; HEK-TIYL cells, TEAD-Gal4/YAP UAS-luciferase luminescence; 640,000 compounds, 1.4% hits; AID 1259422; inhibition, % at 9.12 µM; in the data active means inhibition above about 32%
MITF inh: inhibitors of human MITF; AID 1259374; O75030; AlphaScreen MITF homodimerization, bead proximity signal; 650,000 compounds, 0.91% hits; inhibition, % at 2.6 µM; in the data active means inhibition above about 50%
Target sequence (O75030 whole entry, looked up): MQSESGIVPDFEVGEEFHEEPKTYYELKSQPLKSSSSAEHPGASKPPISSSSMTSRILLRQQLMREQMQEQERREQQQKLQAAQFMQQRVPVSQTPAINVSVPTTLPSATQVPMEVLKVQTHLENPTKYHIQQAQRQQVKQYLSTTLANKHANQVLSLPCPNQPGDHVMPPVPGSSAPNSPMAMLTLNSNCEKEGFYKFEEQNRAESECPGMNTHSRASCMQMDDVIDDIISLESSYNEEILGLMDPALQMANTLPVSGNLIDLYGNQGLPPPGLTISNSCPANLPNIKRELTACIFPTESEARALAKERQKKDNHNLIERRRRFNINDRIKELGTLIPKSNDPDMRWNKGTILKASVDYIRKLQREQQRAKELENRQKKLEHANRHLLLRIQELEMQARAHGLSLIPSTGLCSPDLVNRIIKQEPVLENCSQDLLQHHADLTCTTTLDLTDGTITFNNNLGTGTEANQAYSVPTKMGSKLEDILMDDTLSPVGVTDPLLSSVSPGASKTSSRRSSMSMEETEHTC
GPR151 activ: activates the human receptor GPR151; activation, % at 11.2 µM; 650,000 compounds, 1% hits; PathHunter beta-arrestin GPR151 cells, luminescence; Q8TDV0; in the data active means activation above about 4.9%
FBW7 activator: human FBW7 E3 ligase activation, primary screen | Q969H0 | AlphaScreen FBW7–phospho-cyclin E peptide binding, activator screen | normalized activity (activation), % at 26.1 µM | AID 1259310 | 650,000 compounds, 0.13% hits; in the data active means normalized activity above about 1.9%;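 further: purified mutant Fbw7 with reduced substrate affinity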
MITF confirm: human MITF inhibition, confirmation. AID 1259372. AlphaScreen MITF homodimerization, biotin/His-MITF beads. inhibition, % at 2.6 µM. 4,700 compounds, 16% hits. shares compounds with MITF inh;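 active means inhibition above a cutoff derived from the DMSO control wells, cut at about 28% in these data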;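 further: inhibitors lower the bead chemiluminescence by keeping MITF from dimerizing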
AlphaScreen intf2: AlphaScreen optical interference, counter-screen | shares compounds with MITF inh | LysRS AlphaScreen counterscreen, signal interference, triplicate | inhibition, % at 2.6 µM | 4,700 compounds, 7.6% hits | AID 1259376;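 active means inhibition above a cutoff derived from the DMSO control wells, cut at about 30% in these data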
A number is an active result. Hits are enriched below; roughly 3.4% of the tested compounds scored in any of these assays.

`CC1CN(C2CCN(S(=O)(=O)c3ccc(F)cc3)CC2)CC(C)O1` (stereo unspecified) gave TEAD-YAP inh inactive, MITF inh 56.6, GPR151 activ inactive, FBW7 activator inactive, MITF confirm inactive and AlphaScreen intf2 inactive.
`COc1cccc(C2NCCc3cc(OC)c(OC)cc32)c1` (stereo unspecified) gave TEAD-YAP inh inactive, MITF inh inactive, GPR151 activ inactive and FBW7 activator inactive.
`CCC(C)c1ccccc1OCCCNCCCOC` (stereo unspecified) gave TEAD-YAP inh inactive, MITF inh 60.1, GPR151 activ inactive, FBW7 activator inactive, MITF confirm inactive and AlphaScreen intf2 inactive.
Screening CC(Sc1nnc(-c2ccc([N+](=O)[O-])cc2)o1)C(N)=O (stereo unspecified) returned TEAD-YAP inh inactive, MITF inh 69, GPR151 activ inactive, FBW7 activator inactive, MITF confirm inactive and AlphaScreen intf2 inactive.
For CCN1CCN(CCOc2ccc3ccccc3c2)CC1 the results were TEAD-YAP inh inactive, MITF inh inactive, GPR151 activ inactive and FBW7 activator inactive.
For COc1ccc(Cl)c(C(=O)N/C(=C/c2cccc([N+](=O)[O-])c2)C(=O)Nc2ccc(C)cc2)c1 the results were TEAD-YAP inh inactive, MITF inh inactive, GPR151 activ inactive and FBW7 activator inactive.
For O=C(Cc1noc2ccccc12)N1CCN(c2ccc(-c3ccccn3)nn2)CC1 the results were TEAD-YAP inh inactive, MITF inh 126, GPR151 activ inactive, FBW7 activator inactive, MITF confirm 112 and AlphaScreen intf2 101.
For Cc1ccc(CN2CCN(C(=O)c3cccnc3)CC2)cc1 the results were TEAD-YAP inh inactive, MITF inh 53.8, GPR151 activ inactive, FBW7 activator inactive, MITF confirm inactive and AlphaScreen intf2 inactive.
CN1CCN(CC(O)Cn2cc(C=O)c3ccccc32)CC1 (stereo unspecified) was read as TEAD-YAP inh inactive, MITF inh 66, GPR151 activ inactive, FBW7 activator inactive, MITF confirm inactive and AlphaScreen intf2 inactive.
Screening CCC(C)NCCOc1ccccc1F (stereo unspecified) returned TEAD-YAP inh inactive, MITF inh 52.9, GPR151 activ inactive, FBW7 activator inactive, MITF confirm inactive and AlphaScreen intf2 inactive.
For O=C(/C=C\c1ccccc1)Nc1c2c(nn1-c1cccc(Cl)c1)CSC2 the results were TEAD-YAP inh inactive, MITF inh 67, GPR151 activ inactive, FBW7 activator inactive, MITF confirm inactive and AlphaScreen intf2 inactive.
For Cc1ccc(NS(=O)(=O)c2ccc3c(c2)OCCN3C)cc1C the results were TEAD-YAP inh inactive, MITF inh inactive, GPR151 activ inactive and FBW7 activator inactive.
Screening COc1ccc(C)cc1NC1CCCCC1 returned TEAD-YAP inh inactive, MITF inh 77, GPR151 activ inactive, FBW7 activator inactive, MITF confirm inactive and AlphaScreen intf2 inactive.
Screening O=c1c2c(-c3ccccc3)csc2nc2c3ccccc3c(NCCO)nn12 returned TEAD-YAP inh inactive, MITF inh inactive, GPR151 activ inactive and FBW7 activator inactive.
`CCOC(=O)C1=C(C)N=c2s/c(=C\c3ccc(OCc4ccccc4)c(OCC)c3)c(=O)n2C1c1ccc(OC)cc1` (stereo unspecified) gave TEAD-YAP inh inactive, MITF inh inactive, GPR151 activ inactive and FBW7 activator inactive.
For CC1CN(Cc2cccc(Cl)c2)CC(C)O1 (stereo unspecified) the results were TEAD-YAP inh inactive, MITF inh 63.9, GPR151 activ inactive, FBW7 activator inactive, MITF confirm inactive and AlphaScreen intf2 inactive.
COc1ccc(OC)c(CN2CCC(N3CCN(CCO)CC3)CC2)c1 was read as TEAD-YAP inh inactive, MITF inh 81, GPR151 activ inactive, FBW7 activator inactive, MITF confirm inactive and AlphaScreen intf2 inactive.
CCCSC1=C(C#N)C(c2ccc3c(c2)OCO3)CC(=O)N1 (stereo unspecified) was read as TEAD-YAP inh inactive, MITF inh inactive, GPR151 activ inactive and FBW7 activator inactive.
Screening O=C(COc1ccccc1)Nc1ccc(NC(=O)c2cccs2)cc1 returned TEAD-YAP inh inactive, MITF inh 51.2, GPR151 activ inactive, FBW7 activator inactive, MITF confirm inactive and AlphaScreen intf2 inactive.
`COc1ccc(CCNC(=O)c2ccc3c(c2)ncn3-c2ccc(C)cc2C)cc1OC` gave TEAD-YAP inh inactive, MITF inh inactive, GPR151 activ inactive and FBW7 activator inactive.
`O=C(NNC(=S)Nc1ccccc1)C(=O)NNC(=S)Nc1ccccc1` gave TEAD-YAP inh inactive, MITF inh 78.6, GPR151 activ inactive, FBW7 activator inactive, MITF confirm 58.2 and AlphaScreen intf2 inactive.
For O=c1c2ccccc2nc(SCc2cc(F)cc3c2OCOC3)n1C1CCCCC1 the results were TEAD-YAP inh inactive, MITF inh 69.4, GPR151 activ inactive, FBW7 activator inactive, MITF confirm inactive and AlphaScreen intf2 inactive.
Screening COc1cc(Nc2ccc(NC(=O)c3cccc(F)c3)cc2)nc(C)n1 returned TEAD-YAP inh inactive, MITF inh 56.8, GPR151 activ inactive, FBW7 activator inactive, MITF confirm inactive and AlphaScreen intf2 inactive.
`COc1ccccc1C(=O)Nc1ccc(C2(C#N)CCCC2)cc1` gave TEAD-YAP inh inactive, MITF inh 65, GPR151 activ inactive, FBW7 activator inactive, MITF confirm inactive and AlphaScreen intf2 inactive.
COc1ccc(CNC(=O)CSCc2ccc(C)cc2)cc1 was read as TEAD-YAP inh inactive, MITF inh inactive, GPR151 activ inactive and FBW7 activator inactive.
For CCc1ccccc1NC(=O)CC1Sc2ccc(C(F)(F)F)cc2NC1=O (stereo unspecified) the results were TEAD-YAP inh inactive, MITF inh inactive, GPR151 activ inactive and FBW7 activator inactive.
`O=C1c2ccccc2C(=O)N1c1cccc(-c2csc(Nc3ccc(Cl)cc3)n2)c1` gave TEAD-YAP inh inactive, MITF inh inactive, GPR151 activ inactive and FBW7 activator inactive.
`Cc1ccc(S(=O)(=O)NCCNC(=O)c2ccc([N+](=O)[O-])cc2)cc1` gave TEAD-YAP inh inactive, MITF inh inactive, GPR151 activ inactive and FBW7 activator inactive.
For Nc1ncc(-c2ccoc2)nc1N1CCC(C(=O)O)CC1 the results were TEAD-YAP inh inactive, MITF inh inactive, GPR151 activ inactive and FBW7 activator inactive.
For CC1(C)CC(=O)C(C=Nc2ccc(Cl)cc2Cl)=C(O)C1 the results were TEAD-YAP inh inactive, MITF inh inactive, GPR151 activ inactive and FBW7 activator inactive.
CCn1c(COc2ccccc2)nnc1SCC(=O)Nc1ccc(F)cc1 was read as TEAD-YAP inh inactive, MITF inh inactive, GPR151 activ inactive and FBW7 activator inactive.
`CC(C)NC(=O)C1CCN(Cc2ccc(Cl)c(Cl)c2)CC1` gave TEAD-YAP inh inactive, MITF inh 51, GPR151 activ inactive, FBW7 activator inactive, MITF confirm inactive and AlphaScreen intf2 inactive.
CCCS(=O)(=O)N1CCN(Cc2ccc(CC)cc2)CC1 was read as TEAD-YAP inh inactive, MITF inh 51, GPR151 activ inactive, FBW7 activator inactive, MITF confirm inactive and AlphaScreen intf2 inactive.

Screening data deposited in PubChem BioAssay by The Scripps Research Institute Molecular Screening Center.
